# In the library only some 15% were active in any assay of this set; here they are far more common.
# Sm TGR inh: inhibitors of Schistosoma mansoni thioredoxin glutathione reductase; Q962Y6; purified TGR, DTNB reduction, TNB absorbance 405 nm; Potency, µM (doses to about 114 µM), for inactives: at the highest dose activity change, negative = inhibition, usual class: inhibitors; 360,000 tested, 3% active; AID 485364; further: potency means the concentration at half of the fitted maximal effect; on the % scale 0 is the no-effect control and ±100 the full control effect; nearly all actives have a fitted effect of over 60% in size
#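 First, TGR (20 nM dispensed) and NADPH were mixed with compound. Second, a 15 min room-temperature incubation followed. Third, further NADPH and then DTNB were added to start the reaction. Finally, TNB absorbance was monitored kinetically.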
# Pf growth 48h: P. falciparum growth inhibition at 48 hours (one generation); P. falciparum luciferase growth in erythrocytes, 48 h; Potency, µM (doses to about 28.7 µM), for inactives: at the top dose activity change, negative = inhibition, most hits filed as inhibitors; 310,000 tested, 5.9% active; AID 504832; further: potency means the concentration at half of the fitted maximal effect; on the % scale 0 is the no-effect control and ±100 the full control effect
#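 In quantitative HTS format, infected erythrocytes bearing luciferase-reporter parasites were treated for a single generation at 37 C. Luminescence after adding detection reagent served as the growth measure.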
# HCV inhibitor: HCV inhibition; 340,000 tested, 3.4% active; Potency, µM (top dose mostly 41.8 µM), inactives show top-dose activity change, negative = inhibition, usual class: inhibitors; Huh7.5.1 HCVcc-Cre infection, luciferase reporter, 44 h; further: potency means the concentration at half of the fitted maximal effect; on the % scale 0 is the no-effect control and ±100 the full control effect
#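 1,000 cells/well; 4 h culture; + compound; + HCVcc-Cre (~0.5 moi); 44 h; luciferase substrate, RT 15 min; read 15 sec.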
# SARS PLP yeast: blocks SARS-CoV papain-like protease in a yeast assay. S. cerevisiae expressing SARS-CoV PLpro, growth rescue. Potency, µM (series often up to 32.9 µM), for the others: at the top dose activity, positive = growth rescue, hits mostly activators. 330,000 tested, 0.19% active. AID 485353; calls by dose curve; further: potency means the concentration at half of the fitted maximal effect; 0% is about no effect; nearly all actives have a fitted effect of over 55% in size
# HCMV antiviral: inhibitors of human cytomegalovirus | AID 1259415 | 410,000 tested, 4.5% active | activity change, negative = inhibition, % at 57.5 µM | HFF cells, HCMV-luciferase reporter, 72 h; stronger effect = lower value; in the data active means activity change below about -60%; inconclusive means no clear call, values can overlap the other calls; inactive means above about -39%; further: on the % scale 0 is the no-effect control and ±100 the full control effect
#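 Inhibition of viral replication was scored as loss of reporter luminescence in HFFs infected with HCMV-luciferase (MOI 1 PFU/cell) for 72 h; compounds tested at 2 doses, normalized to buffer and Salinomycin controls.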
# Pf growth 96h: P. falciparum growth inhibition at 96 hours; P. falciparum luciferase reporter growth, 96 h; Potency, µM (titrated, usually from 28.7 µM), for the others: at the top dose activity change, negative = inhibition, most hits filed as inhibitors; 320,000 tested, 6.9% active; AID 504834; further: potency means the concentration at half of the fitted maximal effect; on the % scale 0 is the no-effect control and ±100 the full control effect
#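 96 h incubation, 37 C, 5% CO2, of luciferase-reporter P. falciparum-infected RBCs (2% hematocrit, 0.05% parasitemia final) with test compounds; endpoint luminescence.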
# Active calls of the source: *; ? = inconclusive; · = no result given; [ ] = dose if it differs, or a comment. Unless noted, the call rests on the fitted dose curve; in most records, active means well fitted curve in the direction sought with a large enough effect; inconclusive means small, poorly fitted or top-dose-only effect, or another doubt; inactive means no such curve, though single readings can be large; an effect the other way counts as inactive or inconclusive.
SMILES,Sm TGR inh,Pf growth 48h,HCV inhibitor,SARS PLP yeast,HCMV antiviral,Pf growth 96h
COc1cccc(N2CCN(CC(=O)Nc3ccccc3C(=O)NCCc3ccccc3)CC2)c1,-15.4%,?,?,-1.9%,41.7,?
COc1ccc(-c2nn(-c3ccccc3F)cc2CNCCn2nc(C)cc2C)cc1,25.9%,?,?,0.3%,-73.1*,19.2%
CCOP(=O)(OCC)c1nc(-c2cccc3ccccc23)oc1NCCc1ccc(OC)cc1,-7.9%,14.7µM*,-0.3%,-26.9%,-13.9,?
C=C1C(=O)O[C@H]2C[C@]3(C)C([C@@H](OC(=O)/C(C)=C/C)[C@H]12)[C@](C)(O)CC[C@H]3O (stereo partly specified),14.1µM*,-20.4%,?,2.1%,-39.2,-9.4%
Cc1nc2c(-c3ccccc3)c(C)[nH]n2c(=O)c1Cc1ccccc1,·,10.4µM*,10µM*,0.5%,-37.3,5.6%
O=S(=O)(O)Sc1ccccc1,·,·,·,·,-87.0*,·
S=C(NCCc1ccccc1)NN=C1CCCCCC1,-0.9%,1.2%,14.3%,0.3%,-92.4*,?
COC(=O)C(C)Oc1ccc2c(c1)O/C(=C\c1ccco1)C2=O (stereo unspecified),20µM*,7.3%,10.0%,-8.1%,31.2,3.0%
O=C(O)C1Nc2c(cccc2C(F)(F)F)C2C=CCC12 (stereo unspecified),1.41µM*,12.3%[0.00184 µM],·,-0.7%,·,4.5%
COc1cccc(N2C(=O)CN(Cc3ccc(OC)c(OC)c3)C2=S)c1,0.0%,1.47µM*,-20.7%,-2.7%,42.7,?
CC1(c2ccccc2)NC(=O)N(CC(=O)NCCC2=CCCCC2)C1=O (stereo unspecified),9.8%,32.4%,-4.1%,2.5%,-69.3*,0.0%
CCOC(=O)C1=NNC(C(=O)c2ccc(C)cc2)C1c1ccc(OC)cc1 (stereo unspecified),-1.9%,11.7µM*,-7.6%,7.5%,-38.8,·
COc1ccc(OC)c2sc(N3CCN(C(=O)C(C)(C)C)CC3)nc12,2.4%,·,·,·,39.9,·
COc1ccccc1NS(=O)(=O)c1cc(NC(=O)c2ccncc2)ccc1N1CCCC1,-3.0%,?,?,1.2%,-35.7,?
O=C(O)c1ccccc1C(=O)NCc1ccc2c(c1)OCO2,-7.5%,17.4%,4.2%,3.2%,0.0,60.7%
COc1ccc(Cn2ccnc2SCC(=O)Nc2ccc(F)cc2F)cc1,·,·,·,·,-23.3,·
CC1CN(c2nc3c(c(=O)n(Cc4ccc(Cl)cc4)c(=O)n3C)n2C)CC(C)O1 (stereo unspecified),-27.7%,5.86µM*,-16.1%,2.6%,?,2.33µM*
O=C(Cn1cnc2ccccc21)Nc1ccc(SC(F)F)cc1,-3.1%,-24.6%,8.91µM*,-0.2%,-10.2,-6.4%
COCCN(C(=O)Nc1ccc(OC)cc1)c1nc2ccccc2s1,-6.3%,7.8%,?,-0.1%,-96.8*,36.7%
CCC(=O)NC(=S)Nc1ccc(-c2nc3ccccc3s2)cc1,5.0%,200.0%,0.9%,1.1%,78.5,19.7%
COc1ccccc1Nc1nc(N)nc(CN2CCC(Cc3ccccc3)CC2)n1,?,?,-10.8%,2.1%,27.1,11.7%
O=C1c2cccc(OCC(=O)N3CCCc4ccccc43)c2CCN1Cc1cccnc1,-12.3%,?,?,3.4%,-61.1*,?
O=C(Nc1ccncc1)c1ccc(N2CCCC2=O)cc1,-1.0%,35.4%,-23.0%,-0.6%,-20.7,13.0%
O=C(CN1CCCCCC1)Nc1ccccc1C(=O)Nc1ccccc1,-6.6%,?,?,15.4%,-20.3,-5.8%
O=C(/C=C/c1ccc2c(c1)OCO2)NCc1ccco1,39.8µM*,33.9%,-5.4%,-0.7%,1.0,69.7%
SMILES,Sm TGR inh,Pf growth 48h,HCV inhibitor,SARS PLP yeast,HCMV antiviral,Pf growth 96h
COc1ccc(Cl)cc1NC(=O)C1CCCO1 (stereo unspecified),34.0%,7.9%,?,6.5%,-8.1,15.1%
Cc1ccc(Nc2nc3ccccc3c(=O)[nH]2)cc1C,-12.2%,?,-4.5%,2.2%,-23.2,0.0%
CC(C)N1CCc2c(sc(NC(=O)Cc3ccccc3)c2C(N)=O)C1,-1.5%,?,-17.4%,-5.7%,-1.7,?
N#C/C(=C\c1ccco1)Sc1nc2ccccc2s1,39.8µM*,25.2%,-27.0%,-10.2%,141.1,14.5%
COc1ccc(CN(C#N)c2nc(C)cc(C)n2)cc1,3.9%,?,1.5%,-2.9%,8.5,7.38µM*
COc1ccc(C)cc1NC(=O)CN1C(=O)c2ccccc2S1(=O)=O,-3.1%,·,-6.1%,-1.8%,-60.4*,?
Cc1cc(C)c(S(=O)(=O)NCC2CCC(C(=O)NCCCN3CCC(C)CC3)CC2)c(C)c1 (stereo unspecified),-0.2%,9.28µM*,?,0.9%,-16.3,8.2%
CCOC(=O)C1CCN(c2nc3c(S(=O)(=O)c4ccccc4)nnn3c3ccc(Cl)cc23)CC1,5.2%,·,·,·,8.0,·
CC1C(=O)Nc2ccc(S(=O)(=O)N3CCCCCC3)cc21 (stereo unspecified),?,?,-12.6%,1.0%,?,-19.6%
CCOC(=O)c1csc(NC(=O)c2ccc3c(c2)OCCO3)n1,-1.2%,195.8%,14.1µM*,0.1%,·,-5.7%
O=C(NCc1ccccc1)c1nc(S(=O)(=O)Cc2ccc(F)cc2)ncc1Cl,5.01µM*,·,·,·,-97.9*,·
CCOC(=O)N1CCC(N2Cc3cccc(C(=O)Nc4cc(F)ccc4F)c3C2=O)CC1,-0.5%,·,-8.1%,-3.5%,15.7,-2.9%
CC1Sc2ccc(C(=O)Nc3ncccc3O)cc2NC1=O (stereo unspecified),-16.2%,147.0%,-23.4%,0.3%,37.7,144.8%
CCCn1c(=O)c2c(nc3n2CCN3Cc2ccco2)n(C)c1=O,0.0%,-17.0%,-19.5%,0.0%,21.2,6.3%
N/C(=N\C(=S)Nc1ccc2c(c1)OCO2)c1ccccc1,·,·,·,·,59.3,·
C=C(C)Cc1c(C)c(C#N)c2[nH]c3ccccc3n2c1=O,-12.6%,13.8%,?,-12.4%,-66.0*,-15.9%
COc1ccc(N2C(=O)CC(Sc3nc4c(cc3C#N)CCC4)C2=O)cc1 (stereo unspecified),-23.5%,29.2%,11.4%,-1.4%,-9.0,51.3%
O=C1S/C(=C\c2ccc(N3CCOCC3)o2)C(=O)N1Cc1ccc(F)cc1,5.01µM*,?,?,-5.8%,·,?
COc1ccccc1C(=O)Nc1nc(C)cc(C)n1,·,·,12.5%,·,-13.3,·
